# Data as given in PubChem BioAssay (NCI).
# The panel holds about 79,000 compounds, 15% with a hit somewhere; the sample as a whole holds those more often. Unmarked numbers belong to inactive results. Calls of active or inactive are those of the source. Rule as the data show it: active = growth inhibition above about 70%; inactive = the rest.
# Tests used:
# [1] = NCI Yeast Anticancer Drug Screen. Data for the rad50 strain (AID 155);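 also: 0% = growth of vehicle-only cultures of the same strain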; conditions: S. cerevisiae rad50 strain growth inhibition, stronger effect = higher value
# Outline: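 Yeast carrying a defined DNA repair defect were exposed to test compounds, and growth was compared with vehicle-treated controls to give percent inhibition.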
# [2] = NCI Yeast Anticancer Drug Screen. Data for the mec2-1 strain (AID 157); conditions: S. cerevisiae mec2-1 strain, stronger effect = higher value
# Outline: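 Mutant yeast (mec2-1) grown with compound; growth inhibition relative to vehicle control reported.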
# [3] = NCI Yeast Anticancer Drug Screen. Data for the sgs1 mgt1 strain (AID 161);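 also: 0% = growth of cultures given vehicle only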; conditions: S. cerevisiae sgs1 mgt1 strain, stronger effect = higher value
# Outline: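 Percent growth inhibition was derived by comparing compound-exposed mutant yeast with vehicle-exposed cultures. The strain carries alterations in DNA damage repair.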
# [4] = NCI Yeast Anticancer Drug Screen. Data for the cln2 rad14 strain (AID 165);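 also: 0% = growth equal to vehicle treated cultures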; conditions: S. cerevisiae cln2 rad14 strain, stronger effect = higher value
# Outline: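 Readout is yeast growth inhibition versus vehicle-treated controls, using a strain with cln2 and rad14 alterations exposed to compound.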
# [5] = NCI Yeast Anticancer Drug Screen. Data for the bub3 strain (AID 167); conditions: S. cerevisiae bub3 mutant strain, stronger effect = higher value
# Outline: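 Compounds were applied to a genetically altered yeast strain carrying a cell-cycle control defect. Growth inhibition was scored against vehicle-treated controls.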
# [6] = NCI Yeast Anticancer Drug Screen. Data for the mlh1 rad18 strain (AID 175); conditions: S. cerevisiae mlh1 rad18 strain growth inhibition, stronger effect = higher value
# Outline: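 Genetically defined yeast (DNA repair-deficient) exposed to compounds; growth inhibition determined relative to vehicle.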
# [7] = at 5.0 µM (retest, dose inferred, filed as 0.5)
# [8] = at 50.0 µM (retest, dose inferred, filed as 5.0)
SMILES,"growth inhibition [1, 7]","growth inhibition [1, 8]",growth inhibition ([1]; at 50.0 µM),"growth inhibition [2, 7]","growth inhibition [2, 8]",growth inhibition ([2]; at 50.0 µM),"growth inhibition [3, 7]","growth inhibition [3, 8]",growth inhibition ([3]; at 50.0 µM),"growth inhibition [4, 7] [%]","growth inhibition [4, 8]",growth inhibition ([4]; at 50.0 µM),"growth inhibition [5, 7]","growth inhibition [5, 8]",growth inhibition ([5]; at 50.0 µM),"growth inhibition [6, 7]","growth inhibition [6, 8]",growth inhibition ([6]; at 50.0 µM)
C=CCc1cc(C(=O)OCC)cc(OC)c1O,78% (active),97% (active),5.15%,22%,98% (active),-1.1%,34%,91% (active),3.9%,20,95% (active),-23.4%,19%,95% (active),74% (active),44%,97% (active),-0.35%
COC(=O)c1cn(NS(=O)(=O)c2ccc(OC)cc2)cc1C(=O)OC,-6%,8%,16.4%,-5%,4%,6.65%,-6%,14%,29.8%,-1,0%,33.9%,-5%,8%,-1.9%,-5%,6%,20.9%
CCOC(=O)c1[nH]cnc1/N=N/c1nc(O)c(C#N)[nH]1,8%,98% (active),-5.65%,3%,99% (active),9.8%,-13%,99% (active),6%,6,99% (active),0.85%,-4%,99% (active),1.55%,-6%,99% (active),-1.95%
CCNC1(C2c3ccccc3-c3ccccc32)c2ccccc2-c2ccccc21,13%,84% (active),20%,-17%,25%,11.8%,4%,84% (active),44.1%,-12,36%,18.5%,-4%,71% (active),58.4%,30%,74% (active),37%
CC(=O)OCCc1ccc(CCc2ccccc2)cc1,13%,47%,40.3%,1%,4%,18.6%,6%,28%,18.6%,4,-6%,-31.6%,8%,45%,67.7%,6%,-4%,62.6%
CN(C)c1nc(Cl)nc2c1ncn2C1OCC(O)C(O)C1O (configuration not stated),-4%,3%,10.7%,-8%,4%,22%,9%,7%,5.05%,1,-6%,1.25%,-1%,-7%,-5.1%,11%,11%,42.5%
CC(C)N(CCOc1ccc(/C=C/c2ccccc2)cc1)C(C)C,4%,1%,12.1%,4%,1%,-1.45%,8%,2%,55.9%,6,2%,8.5%,4%,-3%,75.8% (active),6%,4%,9.3%
Nc1ccc(-c2cccc(-c3ccccc3)c2)cc1,-8%,94% (active),98% (active),-11%,94% (active),97.7% (active),-11%,97% (active),96.2% (active),-40,96% (active),98.7% (active),-15%,97% (active),98.3% (active),-27%,97% (active),97.6% (active)
CNC1C(O)C(NC)C2OC3(O)C(=O)CC(C)OC3OC2C1O (configuration not stated),-7%,6%,84.1% (active),1%,-19%,89.8% (active),-7%,-1%,9.05%,17,23%,83.7% (active),-1%,-9%,86.3% (active),-27%,-30%,86.7% (active)
CCCCC(CC)CNc1ncnc2c1cnn2C (configuration not stated),1%,92% (active),36.7%,-3%,91% (active),-1.45%,1%,94% (active),91.7% (active),-10,89% (active),20.9%,0%,96% (active),48.4%,14%,96% (active),32.8%
N#CC(CC(Br)CBr)(c1ccccc1)c1ccccc1 (configuration not stated),8%,11%,45.9%,8%,24%,40.1%,11%,29%,56%,10,-2%,36.2%,9%,11%,33.3%,16%,51%,75.5% (active)
CC(C)C1COC(c2ccc3ccccc3c2-c2c(O[Si](C)(C)C(C)(C)C)ccc3ccccc23)=N1 (configuration not stated),20%,20%,93.2% (active),14%,14%,92% (active),12%,12%,92.8% (active),13,13%,92.7% (active),8%,8%,91.3% (active),4%,4%,91.2% (active)
COS(=O)c1cc(Cl)cc(Cl)c1OC(=O)CSSCC(=O)Oc1c(Cl)cc(Cl)cc1S(=O)OC (configuration not stated),87% (active),99% (active),98.8% (active),85% (active),99% (active),99.3% (active),95% (active),99% (active),99% (active),60,98% (active),99.3% (active),92% (active),98% (active),98.9% (active),84% (active),99% (active),99% (active)
O=C(N/C(=C\c1cc(Cl)ccc1Cl)c1nc2ccc(Cl)cc2[nH]1)c1ccccc1,29%,87% (active),93.2% (active),17%,82% (active),96.5% (active),28%,81% (active),93.8% (active),39,84% (active),91.9% (active),31%,87% (active),94.7% (active),14%,81% (active),96.5% (active)
CCCCCCCCCCC[n+]1ccc(C#N)cc1,-6%,64%,91.8% (active),10%,84% (active),57.7%,14%,91% (active),92.5% (active),16,56%,76.8% (active),-5%,75% (active),77.6% (active),10%,76% (active),91.6% (active)
CCCC/C=C(\CCCNCCCC)[Si](C)(C)C,52%,96% (active),89.9% (active),49%,99% (active),92.8% (active),77% (active),99% (active),93.3% (active),53,98% (active),90.8% (active),78% (active),99% (active),91% (active),81% (active),98% (active),90.7% (active)
CC1=NN(c2ccccc2)C(=O)C12[C@H](c1ccccc1)C2(C#N)C#N (some centres not stated),34%,92% (active),84% (active),37%,78% (active),54%,46%,96% (active),87.3% (active),25,74% (active),66.4%,41%,81% (active),77.6% (active),41%,87% (active),75.8% (active)
CC(=O)OCC1OC(N2CCc3cc([N+](=O)[O-])ccc32)C(OC(C)=O)C(OC(C)=O)C1OC(C)=O (configuration not stated),2%,-4%,-15.4%,-19%,20%,-1.35%,3%,23%,-9.2%,7,-3%,41.9%,3%,1%,-3.25%,11%,18%,-16.8%
CN(C(=O)C(Cl)Cl)c1ccc(-c2csc(-c3ccccc3)n2)cc1,5%,12%,12.9%,10%,-1%,33.9%,6%,20%,-7.4%,-2,-3%,95.8% (active),2%,22%,97% (active),4%,7%,22.4%
